A selection: hits, their analogues and other compounds. The true share with any hit is near 18%.
PLK1 PBD inh: qHTS for Inhibitors of PLK1-PDB (polo-like kinase 1 - polo-box domain): Primary Screen; actives 2.8% (n = 360,000); Serine/threonine-protein kinase PLK1 (Homo sapiens), P53350; Potency, µM, for the others: max response, negative = inhibition, actives largely listed as inhibitors; Plk1 PBD binding of FITC phosphopeptide, fluorescence polarization; note: series mostly up to about 57 µM; nearly all actives have a fitted effect of over 65% in size
DT40 TDP1 CPT: qHTS for Inhibitors of human tyrosyl-DNA phosphodiesterase 1 (TDP1): qHTS in cells in presence of CPT; chicken DT40 Tdp1-/-;hTDP1 cells + 20 nM CPT, ATP luminescence, 48 h; Potency, µM (series often up to 46.2 µM), inactives show at the top dose activity change, negative = growth inhibition, actives largely listed as inhibitors; actives 12% (n = 420,000); note: nearly all actives have a fitted effect of over 55% in size
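Cell growth measured by CellTiter-Glo luminescence after a minimum 48 h, 37 C compound exposure with 20 nM CPT in Tdp1-knockout DT40 cells stably expressing hTDP1, seeded 400/well; qHTS titration format.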
DT40 TDP1 no CPT: qHTS for Inhibitors of human tyrosyl-DNA phosphodiesterase 1 (TDP1): qHTS in cells in absence of CPT | actives 15% (n = 420,000) | Potency, µM (series often up to 46.2 µM), without a hit: at the top dose activity change, negative = growth inhibition, usual class: inhibitors | DT40 Tdp1-/- hTDP1 cells, no CPT, ATP luminescence, 48 h | AID 686978, 2013; note: nearly all actives have a fitted effect of over 55% in size
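A cellular qHTS used chicken DT40 cells lacking endogenous Tdp1 but carrying stably transfected human TDP1. Compounds were applied without camptothecin, and cell growth kinetics were judged by ATP-dependent luminescence after ≥48 hr.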
VDR inhibitor: Inhibitors of the vitamin D receptor (VDR): qHTS | Potency, µM, for inactives: max response, negative = inhibition, usual class: inhibitors | AID 504847, 2011 | VDR-SRC2-3 peptide fluorescence polarization, 2 h | actives 0.93% (n = 400,000) | Vitamin D3 receptor (Homo sapiens), P11473
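Compounds are added to VDR with labelled SRC2-3 coactivator peptide and held 2 h at room temperature. Inhibition of the VDR–peptide interaction is then read as a change in fluorescence polarization.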
GCN5L2 inh: qHTS Assay for Inhibitors of GCN5L2 | Histone acetyltransferase KAT2A (Homo sapiens), Q92830 | GCN5L2 HAT assay, ThioGlo1 CoA-SH fluorescence | Potency, µM (titrated, usually from 58.9 µM), without a hit: at the top dose activity change, negative = inhibition, most hits filed as inhibitors | actives 0.21% (n = 390,000) | AID 504327, 2011
Target sequence (Q92830 whole entry, looked up): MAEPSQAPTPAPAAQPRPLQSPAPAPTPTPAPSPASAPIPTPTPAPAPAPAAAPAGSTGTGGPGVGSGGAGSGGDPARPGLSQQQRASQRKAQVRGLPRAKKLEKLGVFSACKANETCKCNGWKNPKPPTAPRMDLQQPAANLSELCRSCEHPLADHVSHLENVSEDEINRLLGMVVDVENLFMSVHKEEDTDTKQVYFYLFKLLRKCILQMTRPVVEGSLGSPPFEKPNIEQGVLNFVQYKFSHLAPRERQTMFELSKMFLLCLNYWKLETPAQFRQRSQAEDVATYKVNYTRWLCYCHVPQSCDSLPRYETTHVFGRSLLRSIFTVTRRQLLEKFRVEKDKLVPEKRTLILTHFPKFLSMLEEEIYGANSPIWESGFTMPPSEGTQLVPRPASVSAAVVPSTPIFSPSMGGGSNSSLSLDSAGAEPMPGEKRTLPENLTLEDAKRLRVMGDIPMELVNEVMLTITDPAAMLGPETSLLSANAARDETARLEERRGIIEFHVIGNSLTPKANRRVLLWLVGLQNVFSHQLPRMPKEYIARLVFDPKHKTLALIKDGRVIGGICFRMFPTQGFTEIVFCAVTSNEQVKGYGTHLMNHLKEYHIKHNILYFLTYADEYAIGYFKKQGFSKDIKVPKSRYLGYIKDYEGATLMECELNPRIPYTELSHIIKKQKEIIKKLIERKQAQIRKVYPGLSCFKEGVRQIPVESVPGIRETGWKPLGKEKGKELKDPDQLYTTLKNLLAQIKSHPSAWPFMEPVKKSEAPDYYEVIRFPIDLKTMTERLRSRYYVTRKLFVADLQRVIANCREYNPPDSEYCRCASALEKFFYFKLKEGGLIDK
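Titration-based screen in which CoA formation is detected via maleimide probe ThioGlo1 (50uM) turning fluorescent on thiol reaction; substrates H3(1-25) 75uM and acetyl-CoA 70uM, GCN5L2 20nM, 20 min incubation at room temperature.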
TDP1 inh: qHTS Assay for Inhibitors of Tyrosyl-DNA Phosphodiesterase (TDP1); Tyrosyl-DNA phosphodiesterase 1 (Homo sapiens), Q9NUW8; recombinant TDP1, AlphaScreen DNA substrate cleavage; Potency, µM (titrated, usually from 130 µM), inactives show at the top dose activity change, negative = inhibition, usual class: inhibitors; actives 0.28% (n = 350,000); note: nearly all actives have a fitted effect of over 40% in size
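Recombinant human Tdp1 (E. coli-expressed, 1 nM final) preincubated with compounds 15 min at room temperature, then 5'-biotin/3'-phosphotyrosine-FITC DNA substrate (15 nM final) added for 5 min. AlphaScreen beads (10 ug/ml final) added 10 min; cleavage lowers signal.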
Starred values were filed as active, the others as inactive; ? = inconclusive; nt = not tested or not shown; [ ] = another dose, or the depositor's remark. Calls come from the whole dose curve; as a rule, active = well fitted curve in the direction sought with a large enough effect; inconclusive = small, poorly fitted or top-dose-only effect, or another doubt; inactive = no such curve, though single readings can be large; an effect the other way counts as inactive or inconclusive. % is set by controls: 0 for no effect and ±100 for the full control effect; potency is the fitted concentration of half-maximal effect.

SMILES	PLK1 PBD inh	DT40 TDP1 CPT	DT40 TDP1 no CPT	VDR inhibitor	GCN5L2 inh	TDP1 inh
CC(C)C1C(=O)N(Cc2cn(Cc3ccco3)nn2)CCS(=O)(=O)N1Cc1ccc(-c2ccc(F)nc2)cc1 (stereo not drawn)	-28.7%	-8.3%	-19.8%	nt	nt	nt
Cc1ccc(OCC(=O)Oc2c(C)cccc2C)cc1	-1.8%	-5.7%	-5.2%	-15.8%	-3.0%	nt
O=C(Nc1cccc(F)c1)Nc1cccc(Cl)c1	2.1%	?	?	5.8%	-8.1%	nt
COc1cccc(/C=N/NC(=O)c2cnccn2)c1O	-14.5%	?	?	6.2%	-0.4%	nt
Cc1ccc(N(C)C(=O)C2CCN(S(=O)(=O)c3c(C)noc3/C=C/c3c(C)cc(C)cc3C)CC2)cc1	nt	?	20.6µM*	-4.1%	-6.7%	3.0%
Cc1noc(C(=O)N2CC3(C)CC2CC(C)(C)C3)c1Cl (stereo not drawn)	-5.7%	?	18.4µM*	-4.8%	-4.0%	-1.2%
C=CCNC1=C(Cl)C(=O)c2ccccc2C1=O	-6.8%	14.6µM*	16.4µM*	-6.6%	-2.4%	9.3%
O=C(CSc1ccc([N+](=O)[O-])cn1)Nc1cc(C(F)(F)F)ccc1N1CCOCC1	-0.5%	?	?	-10.3%	?	6.5%
Cc1cccc(NC(=O)CNC(=O)COc2ccc(-c3ccc(C#N)cc3)cc2)c1C	-11.9%	-22.5%	13µM*	3.0%	0.0%	0.6%
Cc1nn(-c2ccccc2)c(C)c1C(=O)OC(C)C(=O)NC1CCCCC1 (stereo not drawn)	0.0%	16.4µM*	10.3µM*	0.2%	-14.3%	0.5%
CCOc1ccccc1NC(=O)C1CCCCN1S(=O)(=O)c1ccc(F)cc1 (stereo not drawn)	-8.3%	-28.1%	20.6µM*	13.3%	-3.3%	-2.6%
O=C(N1CCOCC1)N1CCN(CC(O)COc2ccc3ccccc3c2)CC1 (stereo not drawn)	-1.6%	0.6%	-28.8%	0.3%	-11.4%	-3.3%
O=C1C(Cl)=C(Nc2ccccc2)C(=O)c2ccccc21	-15.0%	2.06µM*	2.91µM*	3.4%	-8.3%	0.6%
COc1ccc(NC(=O)Cn2c(=O)n(CCCC(=O)NCCc3ccc(C)cc3)c(=O)c3ccccc32)cc1Cl	nt	-13.3%	-17.4%	1.3%	-0.6%	1.8%
OC(c1ccc(F)cc1)c1ncc(-c2ccc(Oc3ccccc3)cc2)[nH]1 (stereo not drawn)	5.7%	?	16.4µM*	nt	nt	nt
CC(=O)Nc1cccc(C(=O)OC(C(=O)c2ccc(C)c(C)c2)c2ccccc2)c1 (stereo not drawn)	-1.9%	16.4µM*	16.4µM*	14.4%	-14.9%	6.0%
COC(=O)[C@]12CCCCC=C1N(CCc1ccc(OC)c(OC)c1)C(=O)[C@H](CC(=O)NCc1cccc(C(F)(F)F)c1)C2	-9.2%	?	16.4µM*	nt	nt	nt
COc1ccc(NC(C)=O)cc1NC(=O)c1ccc2ccccc2c1	1.3%	-7.8%	-12.3%	7.8%	-7.4%	7.9%
CC[C@H](C)[C@H]1CNC(=S)N1CC1CCN(CCC(C)C)CC1	-16.6%	-26.1%	-24.3%	nt	nt	nt
CS(=O)(=O)c1ccc(-c2nnc(NC(=O)c3ccc(S(=O)(=O)N4CCCC4)cc3)o2)cc1	-6.8%	0.4%	5.8%	-12.4%	-21.0%	nt
Cc1cn2c(=O)cc(COc3ccc(NC(=O)c4ccc(C(C)(C)C)cc4)cc3)nc2s1	nt	?	?	-8.2%	-0.3%	3.8%
CCN1C(=NCCc2c[nH]c3ccccc23)N[C@@H](c2ccccc2)C(C(=O)OC)=C1C	nt	nt	nt	nt	-7.2%	nt
OC(c1cc(Cl)cc(Cl)c1)c1ncc(-c2cccc(F)c2)[nH]1 (stereo not drawn)	-7.9%	?	16.4µM*	nt	nt	nt
CCOC(=O)c1c(NC(=O)C2C3C=CC(C3)C2C(=O)O)sc2c1CCC(CC)C2 (stereo not drawn)	26.7µM*	16.4µM*	?	?	-17.1%	-5.3%
CC(C)c1ccc(/C=N/Nc2ccc(C(=O)O)cc2)cc1	?	-22.6%	3.6%	-0.7%	-8.9%	5.9%
SMILES	PLK1 PBD inh	DT40 TDP1 CPT	DT40 TDP1 no CPT	VDR inhibitor	GCN5L2 inh	TDP1 inh
Nc1ccccc1-n1nc2ccc3ccccc3c2n1	-6.7%	?	-26.5%	nt	nt	nt
CCCNC(=S)N1CCC(Cc2ccccc2)CC1	6.4%	?	?	1.0%	-2.9%	0.6%
O=C(C(c1ccccc1)c1ccccc1)N1CC[C@@]2(O)CCCC[C@H]2C1	-12.4%	-5.9%	?	-9.0%	0.4%	2.8%
Cc1ccc(C(=O)CSc2nsc(C)c2C#N)cc1	15µM*	?	-29.1%	?	1.3%	-2.8%
COC(=O)N/N=C/c1cn(CC(C)COc2ccccc2)c2ccccc12 (stereo not drawn)	-4.5%	?	23.1µM*	-3.7%	-7.0%	8.0%
COc1cc(/C=C2/CC/C(=C/c3ccc(O)c(OC)c3)C2=O)ccc1O	?	20.6µM*	?	-8.8%	-3.3%	nt
C=CCOC(=O)COc1ccc2c3c(c(=O)oc2c1)CCCC3	-5.3%	-7.1%	2.3%	nt	nt	nt
Cc1ccc(NC(=O)c2ccccc2Br)c(C(=O)c2ccccc2)c1	nt	-13.7%	-29.7%	13.4%	-1.7%	-1.3%[12.3 µM]
O=C(NN=C1CCCC1)c1ccccc1OCc1ccc(Cl)cc1	-18.6%	27.9%	?	-1.0%	2.6%	1.2%
O=C(CSc1nc(-c2ccccc2)c(-c2ccccc2)[nH]1)Nc1ccc2c(c1)OCO2	?	?	13µM*	-9.3%	-1.6%	0.0%
NS(=O)(=O)c1ccc(NC(=O)c2cnn3c2NC(=C2CC2)C=C3C(F)F)cc1	nt	-26.9%	-7.5%	nt	nt	nt
O=C(CCCCn1c(=O)c2ccccc2n(Cc2ccc(F)cc2)c1=O)NCc1ccco1	-2.7%	16.4µM*	14.6µM*	-19.5%	-2.8%	0.0%
COC(=O)c1c(NC(=O)C2c3ccccc3Oc3ccccc32)sc(C)c1C	-0.4%	23.1µM*	?	9.4%	8.6%	4.4%
COC(=O)c1ccc(Cn2c(C)c(C(=O)Nc3cccc(Oc4ccccc4)c3)sc2=O)o1	4.3%	?	?	nt	nt	nt
CCOC(=O)c1sc(N=NC2=C(O)CC(C)(C)CC2=O)c(C(=O)OCC)c1C	-4.2%	?	14.6µM*	8.5%	18.6%	0.0%
COc1ccc(Nc2nc3c(C)cccc3cc2C#N)c(OC)c1	7.1%	2.1%	6.1%	-2.1%	-2.9%	-1.8%
Cc1ccc(NC(=O)c2cc(-c3ccc(Br)s3)nc3ccccc23)cc1F	nt	?	-28.3%	-9.5%	-5.0%	8.2%
CN(C(=O)CC1C(=O)NCCN1Cc1cccc(C(F)(F)F)c1)C1CCOCC1 (stereo not drawn)	-2.4%	-4.6%	10.7%	9.4%	-0.8%	3.5%
Cc1nc2c(sc(=S)n2Cc2ccco2)c(=O)n1CC(=O)Nc1cc(F)ccc1F	-10.1%	11.6µM*	?	4.8%	-5.5%	6.5%
O=[N+]([O-])c1ccc(/C=N/N=C/c2ccc([N+](=O)[O-])o2)o1	-3.9%	0.291µM*	0.731µM*	-19.7%	-7.6%	nt

Screening results (PubChem)
